Measurements reported in PubChem BioAssay (NCI).
This is part of a sample that, as a whole, favours compounds with a hit. Of some 79,000 tested, about 15% had one in any assay. Values without a mark were called inactive. The source made the active and inactive calls. Cut-off read from the data, not from the text of the source: active = growth inhibition above about 70%; inactive = the rest.

Legend:
[1] = NCI Yeast Anticancer Drug Screen. Data for the rad50 strain (AID 155);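 note: 0% = growth of vehicle-only cultures of the same strain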; conditions: S. cerevisiae rad50 strain growth inhibition, hits give high values
Outline: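 Readout: growth inhibition relative to vehicle-treated cultures. Compound exposure was carried out in a genetically defined yeast strain deficient in DNA damage repair.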

[2] = NCI Yeast Anticancer Drug Screen. Data for the mec2-1 strain (AID 157); conditions: S. cerevisiae mec2-1 strain, hits give high values
Outline: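 Readout is yeast growth inhibition, normalised to vehicle-treated controls, in the mec2-1 strain exposed to compound.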

[3] = NCI Yeast Anticancer Drug Screen. Data for the sgs1 mgt1 strain (AID 161);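 note: 0% = growth of cultures given vehicle only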; conditions: S. cerevisiae sgs1 mgt1 strain, hits give high values
Outline: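 Percent growth inhibition was derived by comparing compound-exposed mutant yeast with vehicle-exposed cultures. The strain carries alterations in DNA damage repair.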

[4] = NCI Yeast Anticancer Drug Screen. Data for the cln2 rad14 strain (AID 165);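 note: 0% = growth equal to vehicle treated cultures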; conditions: S. cerevisiae cln2 rad14 strain, hits give high values
Outline: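 Relative to vehicle controls, growth inhibition of compound-treated cln2 rad14 yeast was recorded.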

[5] = NCI Yeast Anticancer Drug Screen. Data for the bub3 strain (AID 167); conditions: S. cerevisiae bub3 mutant strain, hits give high values
Outline: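 Readout: yeast growth inhibition, expressed relative to vehicle-only wells. The test organism is a mutant strain from a panel with lesions in DNA repair or checkpoint genes.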

[6] = NCI Yeast Anticancer Drug Screen. Data for the mlh1 rad18 strain (AID 175); conditions: S. cerevisiae mlh1 rad18 strain growth inhibition, hits give high values
Outline: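 Test agents were incubated with a yeast strain of defined genotype (DNA damage repair defect). Inhibition of growth was derived by comparison with vehicle-exposed cultures.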

[7] = at 5.0 µM (retest, dose inferred, filed as 0.5)
[8] = at 50.0 µM (retest, dose inferred, filed as 5.0)

## CCCCCCCCCCC[N+](C)(C)CCCCCC[N+](C)(C)CCCCCCCCCCC
[1]; [7]
  growth inhibition: 92% (active)
[1]; [8]
  growth inhibition: 98% (active)
[1]; at 50.0 µM
  growth inhibition: 88.6% (active)
[2]; [7]
  growth inhibition: 97% (active)
[2]; [8]
  growth inhibition: 99% (active)
[2]; at 50.0 µM
  growth inhibition: 91% (active)
[3]; [7]
  growth inhibition: 99% (active)
[3]; [8]
  growth inhibition: 99% (active)
[3]; at 50.0 µM
  growth inhibition: 90.9% (active)
[4]; [7]
  growth inhibition: 96% (active)
[4]; [8]
  growth inhibition: 99% (active)
[4]; at 50.0 µM
  growth inhibition: 90.3% (active)
[5]; [7]
  growth inhibition: 99% (active)
[5]; [8]
  growth inhibition: 100% (active)
[5]; at 50.0 µM
  growth inhibition: 88.4% (active)
[6]; [7]
  growth inhibition: 97% (active)
[6]; [8]
  growth inhibition: 99% (active)
[6]; at 50.0 µM
  growth inhibition: 90.2% (active)

## Cc1[nH]nc(C(=O)OC(C)C)c1N=NN(C)C
[1]; [7]
  growth inhibition: -65%
[1]; [8]
  growth inhibition: 94% (active)
[1]; at 50.0 µM
  growth inhibition: 98.2% (active)
[2]; [7]
  growth inhibition: -43%
[2]; [8]
  growth inhibition: 98% (active)
[2]; at 50.0 µM
  growth inhibition: 98.7% (active)
[3]; [7]
  growth inhibition: -46%
[3]; [8]
  growth inhibition: 96% (active)
[3]; at 50.0 µM
  growth inhibition: 96.2% (active)
[4]; [7]
  growth inhibition: -69%
[4]; [8]
  growth inhibition: 97% (active)
[4]; at 50.0 µM
  growth inhibition: 97.3% (active)
[5]; [7]
  growth inhibition: -64%
[5]; [8]
  growth inhibition: 95% (active)
[5]; at 50.0 µM
  growth inhibition: 98.3% (active)
[6]; [7]
  growth inhibition: -115%
[6]; [8]
  growth inhibition: 95% (active)
[6]; at 50.0 µM
  growth inhibition: 98.7% (active)

## CC(C)c1ccc(O)c(O)c(=O)c1 (tested in a mixture with another compound)
[1]; [7]
  growth inhibition: 99% (active)
[1]; [8]
  growth inhibition: 100% (active)
[1]; at 50.0 µM
  growth inhibition: 99.5% (active)
[2]; [7]
  growth inhibition: 100% (active)
[2]; [8]
  growth inhibition: 100% (active)
[2]; at 50.0 µM
  growth inhibition: 99.7% (active)
[3]; [7]
  growth inhibition: 99% (active)
[3]; [8]
  growth inhibition: 99% (active)
[3]; at 50.0 µM
  growth inhibition: 99.5% (active)
[4]; [7]
  growth inhibition: 97% (active)
[4]; [8]
  growth inhibition: 99% (active)
[4]; at 50.0 µM
  growth inhibition: 99.1% (active)
[5]; [7]
  growth inhibition: 99% (active)
[5]; [8]
  growth inhibition: 100% (active)
[5]; at 50.0 µM
  growth inhibition: 99.3% (active)
[6]; [7]
  growth inhibition: 99% (active)
[6]; [8]
  growth inhibition: 99% (active)
[6]; at 50.0 µM
  growth inhibition: 99.3% (active)

## CCCCCNc1ccc2c(cc1=O)C(NC(C)=O)CCc1cc(OC)c(OC)c(OC)c1-2 (stereo not given)
[1]; [7]
  growth inhibition: 16%
[1]; [8]
  growth inhibition: 89% (active)
[1]; at 50.0 µM
  growth inhibition: 13.4%
[2]; [7]
  growth inhibition: 10%
[2]; [8]
  growth inhibition: 97% (active)
[2]; at 50.0 µM
  growth inhibition: 19.8%
[3]; [7]
  growth inhibition: 11%
[3]; [8]
  growth inhibition: 98% (active)
[3]; at 50.0 µM
  growth inhibition: 18.2%
[4]; [7]
  growth inhibition: 16%
[4]; [8]
  growth inhibition: 93% (active)
[4]; at 50.0 µM
  growth inhibition: 71.7% (active)
[5]; [7]
  growth inhibition: 21%
[5]; [8]
  growth inhibition: 97% (active)
[5]; at 50.0 µM
  growth inhibition: 45.2%
[6]; [7]
  growth inhibition: 19%
[6]; [8]
  growth inhibition: 95% (active)
[6]; at 50.0 µM
  growth inhibition: 24.9%

## O=c1[nH]c2ccccc2c2oc3ccccc3c12
[1]; [7]
  growth inhibition: -14%
[1]; [8]
  growth inhibition: 83% (active)
[1]; at 50.0 µM
  growth inhibition: 63.5%
[2]; [7]
  growth inhibition: -10%
[2]; [8]
  growth inhibition: 71% (active)
[2]; at 50.0 µM
  growth inhibition: 51.5%
[3]; [7]
  growth inhibition: -4%
[3]; [8]
  growth inhibition: 69%
[3]; at 50.0 µM
  growth inhibition: 64.5%
[4]; [7]
  growth inhibition: 18%
[4]; [8]
  growth inhibition: 32%
[4]; at 50.0 µM
  growth inhibition: 25.4%
[5]; [7]
  growth inhibition: -10%
[5]; [8]
  growth inhibition: 88% (active)
[5]; at 50.0 µM
  growth inhibition: 46.5%
[6]; [7]
  growth inhibition: -18%
[6]; [8]
  growth inhibition: 94% (active)
[6]; at 50.0 µM
  growth inhibition: 68.3%

## Nc1ccc2nnnn2c1
[1]; [7]
  growth inhibition: 0%
[1]; [8]
  growth inhibition: 72% (active)
[1]; at 50.0 µM
  growth inhibition: 24.5%
[2]; [7]
  growth inhibition: -2%
[2]; [8]
  growth inhibition: 19%
[2]; at 50.0 µM
  growth inhibition: 38%
[3]; [7]
  growth inhibition: 9%
[3]; [8]
  growth inhibition: 76% (active)
[3]; at 50.0 µM
  growth inhibition: 46.8%
[4]; [7]
  growth inhibition: 3%
[4]; [8]
  growth inhibition: 27%
[4]; at 50.0 µM
  growth inhibition: 31.2%
[5]; [7]
  growth inhibition: 10%
[5]; [8]
  growth inhibition: 78% (active)
[5]; at 50.0 µM
  growth inhibition: 5.8%
[6]; [7]
  growth inhibition: 14%
[6]; [8]
  growth inhibition: 91% (active)
[6]; at 50.0 µM
  growth inhibition: 70.5% (active)

## CC(=O)OC1OC2C(NC(=O)OC(C)(C)C)C1CC2(OCc1ccccc1)OCc1ccccc1 (stereo not given)
[1]; [7]
  growth inhibition: 35%
[1]; [8]
  growth inhibition: 35%
[1]; at 50.0 µM
  growth inhibition: 23.6%
[2]; [7]
  growth inhibition: 25%
[2]; [8]
  growth inhibition: 25%
[2]; at 50.0 µM
  growth inhibition: -24.4%
[3]; [7]
  growth inhibition: 29%
[3]; [8]
  growth inhibition: 29%
[3]; at 50.0 µM
  growth inhibition: -3.2%
[4]; [7]
  growth inhibition: 8%
[4]; [8]
  growth inhibition: 8%
[4]; at 50.0 µM
  growth inhibition: 9.6%
[5]; [7]
  growth inhibition: 18%
[5]; [8]
  growth inhibition: 18%
[5]; at 50.0 µM
  growth inhibition: -12.8%
[6]; [7]
  growth inhibition: 28%
[6]; [8]
  growth inhibition: 28%
[6]; at 50.0 µM
  growth inhibition: 9%

## O=C1C=CC(=O)C2C3C=CC(CC3)C12 (stereo not given)
[1]; [7]
  growth inhibition: 8%
[1]; [8]
  growth inhibition: 29%
[1]; at 50.0 µM
  growth inhibition: 47.1%
[2]; [7]
  growth inhibition: 20%
[2]; [8]
  growth inhibition: 36%
[2]; at 50.0 µM
  growth inhibition: 43.6%
[3]; [7]
  growth inhibition: 10%
[3]; [8]
  growth inhibition: 36%
[3]; at 50.0 µM
  growth inhibition: 70.1% (active)
[4]; [7]
  growth inhibition: 14%
[4]; [8]
  growth inhibition: 43%
[4]; at 50.0 µM
  growth inhibition: 78.2% (active)
[5]; [7]
  growth inhibition: 0%
[5]; [8]
  growth inhibition: 23%
[5]; at 50.0 µM
  growth inhibition: 92.5% (active)
[6]; [7]
  growth inhibition: 11%
[6]; [8]
  growth inhibition: 39%
[6]; at 50.0 µM
  growth inhibition: 84.6% (active)

## CCOCCC(=O)N1c2ccccc2CC1c1c[nH]c2ccccc12 (stereo not given)
[1]; [7]
  growth inhibition: -6%
[1]; [8]
  growth inhibition: 36%
[1]; at 50.0 µM
  growth inhibition: 74.3% (active)
[2]; [7]
  growth inhibition: -9%
[2]; [8]
  growth inhibition: 32%
[2]; at 50.0 µM
  growth inhibition: 4.65%
[3]; [7]
  growth inhibition: -8%
[3]; [8]
  growth inhibition: 59%
[3]; at 50.0 µM
  growth inhibition: 51.6%
[4]; [7]
  growth inhibition: -57%
[4]; [8]
  growth inhibition: 36%
[4]; at 50.0 µM
  growth inhibition: 8.45%
[5]; [7]
  growth inhibition: -8%
[5]; [8]
  growth inhibition: 48%
[5]; at 50.0 µM
  growth inhibition: 0.45%
[6]; [7]
  growth inhibition: -4%
[6]; [8]
  growth inhibition: 34%
[6]; at 50.0 µM
  growth inhibition: 67.1%

## CCCCCCCCCCCCNCc1ccc(Cl)c(Cl)c1
[1]; [7]
  growth inhibition: 72% (active)
[1]; [8]
  growth inhibition: 96% (active)
[1]; at 50.0 µM
  growth inhibition: 99.8% (active)
[2]; [7]
  growth inhibition: 91% (active)
[2]; [8]
  growth inhibition: 98% (active)
[2]; at 50.0 µM
  growth inhibition: 99.7% (active)
[3]; [7]
  growth inhibition: 89% (active)
[3]; [8]
  growth inhibition: 98% (active)
[3]; at 50.0 µM
  growth inhibition: 99.8% (active)
[4]; [7]
  growth inhibition: 58%
[4]; [8]
  growth inhibition: 90% (active)
[4]; at 50.0 µM
  growth inhibition: 99.6% (active)
[5]; [7]
  growth inhibition: 76% (active)
[5]; [8]
  growth inhibition: 96% (active)
[5]; at 50.0 µM
  growth inhibition: 97% (active)
[6]; [7]
  growth inhibition: 87% (active)
[6]; [8]
  growth inhibition: 96% (active)
[6]; at 50.0 µM
  growth inhibition: 99.7% (active)
